PubChem BioAssay (NCI)
Compounds without any hit were thinned out: in the full panel of roughly 83,000, 20% have a hit.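 Note: values are percent growth. 100 is the growth of untreated cells, values between 100 and 0 indicate rising inhibition; between -100 and 0 indicates cell death.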 A number with no mark means an inactive call. The source made the active and inactive calls. Rule for the calls: active = growth percent below 10; inactive = the rest.

Experiments:
Experiment in all cases: NCI-60 one-dose screen, 48 h (100 = growth as untreated, 0 = no growth, -100 = all killed)
Details in all cases: 10 µM unless noted
NCI-H23 lung = tested on: NCI-H23 lung
NCI-H226 lung = tested on: NCI-H226 lung
NCI-H322M lung = tested on: NCI-H322M lung
HOP-62 NSCLC = tested on: HOP-62 NSCLC
HOP-92 NSCLC = tested on: HOP-92 NSCLC
NCI-H522 lung = tested on: NCI-H522 lung
A549/ATCC NSCLC = tested on: A549/ATCC NSCLC
786-0 renal = tested on: 786-0 renal
COLO 205 colon = tested on: COLO 205 colon
DU-145 prostate = tested on: DU-145 prostate
K-562 leukemia = tested on: K-562 leukemia
MALME-3M melanoma = tested on: MALME-3M melanoma
MDA-MB-231 breast = tested on: MDA-MB-231 breast
RXF 393 renal = tested on: RXF 393 renal
SF-268 CNS = tested on: SF-268 CNS
SF-295 CNS = tested on: SF-295 CNS
SF-539 CNS = tested on: SF-539 CNS
UACC-257 melanoma = tested on: UACC-257 melanoma
M14 melanoma = tested on: M14 melanoma

| Compound | growth (NCI-H23 lung) | growth (NCI-H226 lung) | growth (NCI-H322M lung) | growth (HOP-62 NSCLC) | growth (HOP-92 NSCLC) | growth (NCI-H522 lung) [%] | growth (A549/ATCC NSCLC) [%] | growth (786-0 renal) | growth (COLO 205 colon) | growth (DU-145 prostate) | growth (K-562 leukemia) [%] | growth (MALME-3M melanoma) | growth (MDA-MB-231 breast) | growth (RXF 393 renal) | growth (SF-268 CNS) [%] | growth (SF-295 CNS) | growth (SF-539 CNS) | growth (UACC-257 melanoma) [%] | growth (M14 melanoma) |
| --- | --- | --- | --- | --- | --- | --- | --- | --- | --- | --- | --- | --- | --- | --- | --- | --- | --- | --- | --- |
| CCOc1nc(-c2ccccc2)cc2c(O)c(C(=O)NN)[nH]c(=O)c12 | 117% | 105% | 104% | 123% | 93.2% | 88.5 | 103 | 97.3% | 121% | 120% | 134 | 112% | 99.3% | 108% | 86.2 | 107% | 96.9% | 103 | 98.8% |
| O=C1N(Cc2ccccc2Cl)c2ccccc2C12NN=C(c1cccc(Cl)c1)S2 (stereo unspecified) | -18.7% (active) | -58.4% (active) | -12.7% (active) | -22.6% (active) | -68.3% (active) | 16.7 |  | -67.7% (active) | 66.8% | -46.2% (active) | 10.1 | -23.6% (active) | -4.77% (active) | -73% (active) | 26.2 | -44.9% (active) | 6.32% (active) | 18.9 | 4.67% (active) |
| CN(CCOc1ccc(C#N)cc1)CCOc1ccc(C#N)cc1 | 56.5% | 62% | 87.1% | 46% | 63.3% | 86.6 | 60.2 | 26.3% | 52.1% | 94.3% | 101 | 76.5% | 71.2% | 53.7% | 103 | 483% | 96.1% | 65.8 | 65.2% |
| N#CC1C=CN(CC(N)=O)c2ccc3cccnc3c21 (stereo unspecified) | 94.7% | 87.5% | 97.3% | 95.2% | 98.3% | 85.6 | 88.9 | 98.3% | 80.3% | 108% | 94.7 | 97.5% | 95.5% | 114% | 105 | 103% | 99.1% | 89 | 97.7% |
| COc1ccc(C2=Nc3c/c(=C\c4c(O)[nH]c5ccc(Cl)cc45)ccc3=N2)cc1 | 52.1% | 66.5% | 81.9% | 28.2% | 52.8% | 29.3 | 62.5 | 43.6% | -9.26% (active) | 73.2% | 19.4 | 40.8% | 42.7% | -27.2% (active) | 53.4 | 29.6% | 59.9% | 54 | 27.6% |
| CC1=Nc2cnc(Nc3ccc(OCCN4CCCC4)cc3)nc2Nc2ccccc21 | 80.4% | 77.8% | 44.6% | 86.4% | 43.2% | 73.9 | 86.5 | 54% | 72.2% | 56.1% | 39.6 | 68% | 59.7% | 36% | 63.9 | 85.6% | 68.6% | 89.3 | 52.6% |
| CCCCCCCCCCCCCCCCCCOc1ccccc1CC(=O)NCC[N+]1(C)CCCC1 | 55.3% | 70.5% | 67.3% | 54% | 22.6% | 32.8 | 50.6 | 70.2% | -6.88% (active) | 56.8% | 36.9 | 52.4% | 43.1% | 4.86% (active) | 31 | 86.5% | 82.1% | 93.2 | 65.8% |
| O=C(/C=C/c1ccc(Cl)cc1)c1cccc(Nc2nc(Nc3ccccc3)nc(Nc3ccccc3)n2)c1 | 85.8% | 96.9% | 94.6% | 85.2% | 24.1% | 89.3 | 81.8 | 86.4% | 93.1% | 121% | 71.4 | 95.6% | 80.7% | -30.3% (active) | 113 | 62.2% | 116% | 103 | 94.2% |
